From PubChem BioAssay
UCHL1 block: human UCHL1 deubiquitinase inhibition; P09936; purified UCHL1, Ub-rhodamine cleavage fluorescence; inhibition, % at 20 µM; hit rate 0.2% among 47,000
Target sequence (P09936 whole entry, looked up): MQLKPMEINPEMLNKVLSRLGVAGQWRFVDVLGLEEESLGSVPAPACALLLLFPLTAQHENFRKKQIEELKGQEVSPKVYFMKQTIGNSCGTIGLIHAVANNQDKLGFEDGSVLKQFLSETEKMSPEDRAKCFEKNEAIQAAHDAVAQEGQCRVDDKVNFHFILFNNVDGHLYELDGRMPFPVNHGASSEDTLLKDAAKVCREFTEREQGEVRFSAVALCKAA
USP8 inh: blocks human USP8 ubiquitin-rhodamine cleavage | P40818 | purified USP8, Ub-rhodamine cleavage fluorescence, 30 min | inhibition, % at 20 µM | hit rate 4.2% among 47,000 | AID 1645853
USP10 block: inhibitors of human USP10 deubiquitinase. hit rate 1.1% among 47,000. Q14694. inhibition, % at 20 µM. purified USP10, Ub-rhodamine fluorescence, 60 min. AID 1645856
USP7 block: human USP7 deubiquitinase inhibition | purified USP7, Ub-rhodamine cleavage fluorescence | hit rate 0.3% among 47,000 | Q93009 | inhibition, % at 20 µM
* = called active by the depositor. Shown are actives, neighbours in structure and some others; about 4.6% of the full set was active somewhere. Rule as the data show it: active = inhibition above about 30%; inactive = the rest.

SMILES	UCHL1 block	USP8 inh	USP10 block	USP7 block
O=C(CCC1CCCCC1)Nc1ccccc1C(=O)N1CCOCC1	2.4	80.0*	27.4	11.3
N#Cc1ccc(OC(C(=O)N2CCCC2)c2ccccc2)cc1 (configuration not stated)	0.8	12.4	-6.1	-7.9
O=C(NCc1cccnc1)c1c2c(NCC3CC3)ncnc2n2ccccc12	-11.2	68.2*	-2.5	-26.4
O=C(Nc1ccccc1)C(C(=O)Nc1ccccc1)c1ccccc1	6.5	-7.1	-1.6	8.6
Cc1nc(N2CCOCC2)ncc1-c1cc(=O)[nH]c(N2c3ccccc3CC2C)n1 (configuration not stated)	4.1	12.0	7.6	8.8
Cc1cccc(OCC(=O)Nc2ccc3c(c2)NC(=O)C(C)O3)c1 (configuration not stated)	7.3	35.2*	16.4	9.3
COc1ccc(CCN2Cc3cc4ccccc4nc3OC2=O)cc1	-0.4	5.0	2.5	2.3
CN(C)S(=O)(=O)c1ccc(C(=O)Nc2c(C#N)oc3ccccc23)cc1	3.8	0.3	11.0	6.7
CC1=C[C@H]2N(c3ccccc31)[C@H](C(=O)C(C)(C)C)[C@@H](C(=O)c1ccco1)[C@]21C(=O)Nc2ccccc21	-98.5	-83.7	-7.0	-82.3
COc1cccc(CC(=O)N[C@@H](C)c2nc3cc(-c4ccc(F)cc4)ncn3n2)c1	-0.4	1.5	0.0	-3.4
COc1ccc([C@@H]2CN(Cc3cccnc3)C[C@H]2c2cc(=O)[nH]c(C)n2)cc1	-2.8	16.1	-0.4	-1.3
COc1ccc(C2Nc3ccccc3C(=O)N2c2ccc3c(c2)OCO3)cc1O (configuration not stated)	3.1	56.6*	-0.6	-2.4
COc1ccc(Sc2nc3ccccc3n3cnnc23)cc1	12.2	79.0*	7.0	23.4
Clc1ccc(C2=Nc3cc(Cl)ccc3OC2)cc1	-3.3	56.4*	-5.3	-6.0
Cc1ccc2c(c1)c1ncn(Cc3nc(C)no3)c(=O)c1n2CC(=O)NCc1ccccc1	6.7	35.3*	30.0*	-4.9
COc1cccc(-c2cc(C(=O)Nc3cc(C)n(Cc4ccc(Cl)cc4)n3)no2)c1	2.7	38.1*	21.6	15.6
COc1ccc(C(=O)N2CCC(Nc3cccnc3)C2)c(OC)n1 (configuration not stated)	-4.0	62.4*	-5.3	-12.1
Cc1sc(NC(=O)C2(c3ccc(Cl)cc3)CCC2)nc1-c1ccc2c(c1)CCN2C(=O)c1ccccc1F	-3.8	-14.2	-5.3	-1.3
CO/C1=C\C(C)=C/[C@@H](C)[C@@H](O)[C@@H](C)C/C(C)=C/C=C/[C@H](OC)[C@@H]([C@@H](C)[C@@H](O)[C@H](C)[C@@]2(O)C[C@@H](OC(=O)/C=C/C(N)=O)[C@H](C)[C@@H](C(C)C)O2)OC1=O	0.8	2.5	27.7	16.5
CSc1cccc(NC2c3ccccc3C(=O)N2c2cccnc2)c1 (configuration not stated)	3.4	-10.4	2.9	-6.4
NS(=O)(=O)c1ccc(CCNC(=O)Cc2cc(-c3ccc(F)cc3)on2)cc1	0.0	47.9*	-3.2	0.4
O=C(Cn1cnc(-c2noc(-c3ccc(F)cc3)n2)c1)Nc1ccccc1F	7.5	66.7*	25.9	14.5
Cc1ccc(OCC(=O)NCC(c2ccco2)N2CCOCC2)cc1 (configuration not stated)	0.0	-1.6	-0.3	-9.1
CCc1ccc(CN(C)C(=O)c2ccc(NS(=O)(=O)c3ccc(F)c(F)c3)cc2)cc1	8.5	18.5	37.9*	8.9
CCc1ccc(NC(=O)C(=O)NCC2CCNCC2)cc1	-0.9	2.8	-0.3	2.8
SMILES	UCHL1 block	USP8 inh	USP10 block	USP7 block
CCOc1ccc(C2=NCCNC3=C2C(c2ccccc2)N(c2ccccc2)C3=O)cc1 (configuration not stated)	0.8	30.0*	0.4	7.7
CCOc1ccc(NC(=O)CN2CCN(Cc3cccc(C)c3)S2(=O)=O)cc1	2.9	16.4	-1.9	3.1
Cc1nc2cc(-c3noc(-c4cccc5[nH]ccc45)n3)ccc2o1	2.9	55.0*	3.0	11.7
COc1cccc(C(=O)N2CCCn3cnc(COC(C)C)c3C2)c1	2.9	-311.8	-0.4	1.7
CCCN1C(=O)Cc2c(C)nc(-c3cccc(F)c3)nc21	0.1	75.1*	-5.3	-22.5
COc1ccccc1C1c2[nH]c3ccccc3c2C[C@H]2C(=O)N(C3CCCC3)CC(=O)N12 (some centres not stated)	6.5	21.2	-2.6	6.8
CCN1CCC2(CC1)CN(Cc1ccncc1)Cc1cc(C)ccc1O2	-7.7	-1.8	-8.4	-30.5
NC(=O)CC[C@H](NC(=O)[C@H](Cc1ccccc1)n1c(=O)[nH]c2ccccc2c1=O)C(=O)NCC1CCC(C(=O)O)CC1 (some centres not stated)	2.6	-16.0	-0.6	6.1
O=C(NC1CCCC1)C1CC(=O)N(c2cccc(-c3noc(-c4cccs4)n3)c2)C1 (configuration not stated)	3.9	-0.3	45.3*	1.4
Cn1cc(C(=O)Nc2cccnc2)c2nn(-c3ccccc3)c(=O)c-2c1	1.9	30.6*	2.6	7.2
O=C1COc2ccccc2C/C=C/CC2(CCN(Cc3ncc[nH]3)CC2)C(=O)NCCN1	3.9	0.4	-6.5	1.9
CCN(c1ccc(NC(=O)CSc2nccc(=O)[nH]2)cc1)C(C)C	6.0	58.8*	2.6	6.0
COC(=O)c1ccc(N2CCN(C(=O)c3ccccc3)CC2)c(NC(=O)/C=C/c2ccc(C(C)C)cc2)c1	3.3	-0.1	8.8	7.6
Cc1cnn(CC(=O)N2C[C@@H]3OCC(=O)N(c4ccccc4)[C@H]3C2)c1	0.3	5.6	1.1	2.0
COc1cccc(-c2noc(N3CCC(C)CC3)n2)c1OC	-0.7	-9.6	-0.4	-2.1
CCOc1ccc(NC(=O)Cn2c(=O)n(CCC(=O)NCc3ccccc3OC)c(=O)c3ccccc32)cc1	1.1	32.4*	33.6*	11.9
O=C(CSc1ncccc1C(=O)Nc1ccnn1Cc1cccnc1)Nc1ccc2c(c1)OCO2	-3.8	45.0*	-6.9	-7.3
CC(=O)Nc1ccc(Cc2nc(-c3ccc4c(c3)nc(C)c(=O)n4C3CCCC3)no2)cc1	-32.0	-130.5	-8.5	-24.4
Cc1ccc(-n2nc(C)c3c2NC(=O)CC3C(=O)c2cc3ccccc3o2)cc1 (configuration not stated)	-1.0	23.7	32.8*	3.2
CCCCCCCC/C=C\CCCCCCCC(=O)O	0.7	3.8	12.7	5.1
O=c1c2cnc(N3CCCCC3)nc2ccn1Cc1ccc2c(c1)OCO2	-0.3	41.6*	-3.7	2.6
Cc1ccc(C)c(NC(=O)Cn2cc(C(=O)C3CC3)c3ccccc32)c1	3.5	92.9*	45.6*	35.4*
Cc1noc(C2CN(C(=O)NCc3cccc(F)c3)CC23CCOCC3)n1 (configuration not stated)	0.6	13.5	1.3	3.5
Cc1ccc(-n2nc(C(=O)Nc3ccc(C)cn3)c3ncn(C)c(=O)c32)cc1	13.8	72.0*	31.3*	30.0
N#Cc1cccnc1N1CCN(C(=O)Nc2cccc3ccccc23)CC1	17.6	91.1*	-0.2	-24.6
CSc1nnc(-c2csc(-c3cccc(C(F)(F)F)c3)n2)n1C	2.1	12.9	-4.2	4.6
O=C1CC(C(=O)Nc2ccccc2F)n2ncc(-c3ccccc3)c2N1 (configuration not stated)	1.4	23.3	5.5	-2.3
O=S(=O)(NCc1ccc2[nH]c3c(c2c1)CCCC3)c1ccccc1	-19.1	34.3*	-7.7	-24.0
